Results on 19 molecules are retold here after PubChem BioAssay.

Assay [1] is described as follows: antimalarial activity against Dd2 strain (AID 2302;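 active = growth inhibition above 50% at the single 2 µM test dose, taken to imply half-maximal potency below 2 µM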;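 note: 0% = DMSO untreated growth and 100% = chloroquine plus artemisinin killed control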). The settings on record: P. falciparum Dd2 in RBCs, LDH growth readout, 72 h; at 2 µM; hits give high values.
Assay [2] can be described thus: human hepatoma cell viability loss – ATP luminescence, cytotoxicity control for P. falciparum antimalarial project, primary screen (AID 2303;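 active = inhibition above 50%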;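 note: 0% = DMSO wells and 100% = digitonin-killed cells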). The settings on record: HepG2 viability, 24-48 h, at 10 µM, hits give high values.
Assay [3] deals with L-lactate dehydrogenase (Plasmodium falciparum (isolate CDC / Honduras)) (UniProt Q27743). Put plainly: PfLDH activity inhibition – cell lysate, 3D7 strain, counter-screen for P. falciparum growth inhibition project (AID 2304).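 Note: 0% = vehicle and 100% = reference inhibitor.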 The settings on record: P. falciparum 3D7 crude extract, LDH APAD/NBT absorbance; at 2 µM; hits give high values. Background: The purpose of a counterscreen is to sort out artefacts and off-target activity.

A short description of assay [4]: inhibition of 3D7 malaria parasite growth – strain 3D7 (AID 2306).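 Note: 0% = DMSO wells and 100% = chloroquine plus artemisinin control wells.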 The settings on record: P. falciparum 3D7 erythrocytic growth, LDH absorbance, 72 h; at 2 µM; hits give high values.
For assay [5], the target named is Calcium-dependent protein kinase 1 (Plasmodium falciparum (isolate 3D7)) (UniProt P62344). Put plainly: PfCDPK1 kinase inhibitors, biochemical, TCAMS library (AID 1159585; cut-off not given, nearly all actives have IC50 up to about 0.98 µM;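 note: inhibitors leave more ATP so luminescence rises with inhibition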). The settings on record: recombinant PfCDPK1, Kinase-Glo ATP depletion luminescence. (In Kinase-Glo more light means more ATP remaining.)
Assay [6] deals with Plasmodium falciparum protein kinase 6 (PK6, PF3D7_1337100) (UniProt Q8IDW1). The assay is described as follows: PfPK6 kinase inhibitors, biochemical, TCAMS library (AID 1159586). The conditions noted are these: recombinant PfPK6, Kinase-Glo ATP depletion luminescence.
Assay [7] addresses Protein kinase 7 (PK7), Plasmodium falciparum 3D7 (PF3D7_0213400) (UniProt Q7YTF7). The assay is described as follows: inhibition of Plasmodium PK7 catalytic activity – biochemical, TCAMS antimalarial set, Kinase-Glo luminescence (AID 1159587). The settings on record: recombinant PfPK7, Kinase-Glo ATP depletion luminescence.
Assay [8] concerns the target Calcium-dependent protein kinase 4 (Plasmodium falciparum (isolate 3D7)) (UniProt Q8IBS5). Put plainly: PfCDPK4 kinase inhibitors, biochemical, TCAMS library (AID 1159588; cut-off not given, nearly all actives have IC50 up to about 0.91 µM). The conditions noted are these: recombinant PfCDPK4, Kinase-Glo ATP depletion luminescence.

A number with no mark means an inactive call. For some assays here: Measured potencies and affinities stand elsewhere. Calls of active or inactive are those of the source. Unless noted, the rule behind the calls is not given here.

Sequence of L-lactate dehydrogenase (Plasmodium falciparum (isolate CDC / Honduras)) (Q27743 whole entry, looked up): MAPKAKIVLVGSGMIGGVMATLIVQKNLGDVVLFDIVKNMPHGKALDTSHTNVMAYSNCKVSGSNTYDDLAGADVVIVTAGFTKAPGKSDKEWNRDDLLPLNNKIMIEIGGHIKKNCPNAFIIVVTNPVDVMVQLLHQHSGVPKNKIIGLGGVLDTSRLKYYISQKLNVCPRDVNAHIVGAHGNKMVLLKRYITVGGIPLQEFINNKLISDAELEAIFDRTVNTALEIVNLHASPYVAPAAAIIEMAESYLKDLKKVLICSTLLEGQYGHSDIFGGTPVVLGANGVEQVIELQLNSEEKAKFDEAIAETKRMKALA
Sequence of Protein kinase 7 (PK7), Plasmodium falciparum 3D7 (PF3D7_0213400) (Q7YTF7 1-343): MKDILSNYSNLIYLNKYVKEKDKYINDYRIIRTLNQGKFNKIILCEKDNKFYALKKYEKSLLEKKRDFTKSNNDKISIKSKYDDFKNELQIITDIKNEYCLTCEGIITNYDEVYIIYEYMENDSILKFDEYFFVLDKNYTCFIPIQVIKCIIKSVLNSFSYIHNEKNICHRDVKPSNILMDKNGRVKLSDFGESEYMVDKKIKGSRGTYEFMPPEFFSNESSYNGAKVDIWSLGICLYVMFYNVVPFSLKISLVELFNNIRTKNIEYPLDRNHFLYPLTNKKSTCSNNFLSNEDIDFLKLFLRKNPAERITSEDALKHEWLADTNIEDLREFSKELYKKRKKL
Sequence of Calcium-dependent protein kinase 1 (Plasmodium falciparum (isolate 3D7)) (P62344 whole entry, looked up): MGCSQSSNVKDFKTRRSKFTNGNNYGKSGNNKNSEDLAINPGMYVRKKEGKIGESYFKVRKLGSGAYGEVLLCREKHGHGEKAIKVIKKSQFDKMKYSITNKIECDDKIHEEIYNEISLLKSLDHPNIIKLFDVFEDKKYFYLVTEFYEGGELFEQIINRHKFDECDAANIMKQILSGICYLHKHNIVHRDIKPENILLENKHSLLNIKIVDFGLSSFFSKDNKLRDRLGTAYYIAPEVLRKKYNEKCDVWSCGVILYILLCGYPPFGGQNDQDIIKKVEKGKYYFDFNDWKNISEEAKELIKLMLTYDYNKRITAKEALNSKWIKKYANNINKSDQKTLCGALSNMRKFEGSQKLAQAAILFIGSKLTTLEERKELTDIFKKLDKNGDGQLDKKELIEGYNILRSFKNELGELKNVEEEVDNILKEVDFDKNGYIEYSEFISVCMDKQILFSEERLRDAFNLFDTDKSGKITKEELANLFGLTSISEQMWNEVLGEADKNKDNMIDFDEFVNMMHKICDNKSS
Sequence of Calcium-dependent protein kinase 4 (Plasmodium falciparum (isolate 3D7)) (Q8IBS5 whole entry, looked up): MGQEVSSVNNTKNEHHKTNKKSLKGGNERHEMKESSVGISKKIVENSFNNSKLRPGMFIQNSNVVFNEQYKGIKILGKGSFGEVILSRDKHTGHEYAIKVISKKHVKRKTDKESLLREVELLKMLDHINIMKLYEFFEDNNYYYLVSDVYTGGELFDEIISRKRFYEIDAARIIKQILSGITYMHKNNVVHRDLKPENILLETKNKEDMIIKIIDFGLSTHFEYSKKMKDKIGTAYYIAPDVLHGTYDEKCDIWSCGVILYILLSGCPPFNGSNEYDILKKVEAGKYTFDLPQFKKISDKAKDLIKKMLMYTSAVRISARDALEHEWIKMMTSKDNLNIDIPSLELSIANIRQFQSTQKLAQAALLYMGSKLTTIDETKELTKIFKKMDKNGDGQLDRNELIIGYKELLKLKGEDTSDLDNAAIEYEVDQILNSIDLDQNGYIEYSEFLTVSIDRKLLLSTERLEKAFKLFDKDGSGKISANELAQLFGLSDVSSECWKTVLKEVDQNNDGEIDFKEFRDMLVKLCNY
Sequence of Plasmodium falciparum protein kinase 6 (PK6, PF3D7_1337100) (Q8IDW1 1-305): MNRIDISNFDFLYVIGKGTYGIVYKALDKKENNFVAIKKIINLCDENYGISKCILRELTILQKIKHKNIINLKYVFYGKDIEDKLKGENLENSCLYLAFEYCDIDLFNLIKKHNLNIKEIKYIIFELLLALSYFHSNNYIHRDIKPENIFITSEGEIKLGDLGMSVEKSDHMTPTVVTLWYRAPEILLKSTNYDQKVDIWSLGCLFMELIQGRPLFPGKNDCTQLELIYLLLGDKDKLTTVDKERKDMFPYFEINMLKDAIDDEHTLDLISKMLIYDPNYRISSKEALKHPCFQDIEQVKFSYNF

In the case of `O=[N+]([O-])c1cccc(Nc2cncc(-c3ccc(CO)cc3)c2)c1`, the growth inhibition is 96% (active) in assay [1] and 85% (active) in assay [4]. For the same molecule, the inhibition (in general, the change of the read-out against control, counted positive when it falls) in assay [2] is 16%; in assay [3], -5%. In addition, the result in assay [5], in assay [6], in assay [7] and in assay [8] was inactive.

For `C=CCOC(=O)O[C@@H]1[C@@H](OC(=O)OCC=C)[C@@H](OC)O[C@H](COC(c2ccccc2)(c2ccccc2)c2ccccc2)[C@H]1OC(=O)OCC=C`, the growth inhibition in assay [1] is 96% (active); in assay [4], 95% (active). For the same molecule, the values for the inhibition in assay [2] and in assay [3] were 5% and 2%, respectively. Besides, the result in assay [5], in assay [6], in assay [7] and in assay [8] was inactive.

For `c1cncc(-c2cc(N3CCCCC3)nc(-c3ccncc3)n2)c1`, the growth inhibition in assay [1] is 46%; in assay [4] it was 99% (active). The inhibition is 18% in assay [2] and 2% in assay [3]. Further, the result in assay [5], in assay [6], in assay [7] and in assay [8] was inactive.

For the molecule `COc1ccc(CNC2CCN(C)CC2)cc1-c1ccc(S(=O)(=O)NCc2ccccc2)c(F)c1`, the figures for the growth inhibition in assay [1] and in assay [4] were 97% (active) and 101% (active), respectively. In addition, the values for the inhibition in assay [2] and in assay [3] were 53% (active) and 4%, respectively. Besides, the outcome in assay [5], in assay [6], in assay [7] and in assay [8] was inactive.

As for `Cc1cccc2[nH]c(-c3ccc(-c4cccc(CNCCNC(=O)c5ccnn5C)c4)s3)nc12`, the growth inhibition was 87% (active) in assay [1] and 102% (active) in assay [4]. Further, the inhibition in assay [2] was 17%; in assay [3], -4%. Also, the result in assay [5], in assay [6], in assay [7] and in assay [8] was inactive.

As for `CCCNC(=O)c1cncc(-c2ccc(CNC3Cc4ccccc4C3)cc2)c1`, the growth inhibition in assay [1] was 21%; in assay [4] it was 97% (active). Moreover, the values for the inhibition in assay [2] and in assay [3] were 9% and -8%, respectively. Also, the result in assay [5], in assay [6], in assay [7] and in assay [8] was inactive.

For `O=c1cc(NC[C@@H]2CCC[C@@H]2NCc2ccc(Cl)c(Cl)c2)[nH]c2ccccc12`, the growth inhibition in assay [1] is 75% (active); in assay [4], 100% (active). The inhibition in assay [2] was 9%; in assay [3], -1%. The result in assay [5], in assay [6], in assay [7] and in assay [8] was inactive.

Regarding `C/C=C/COc1ccc2ccccc2c1CNCCCCCCCCNCc1c(OC/C=C/C)ccc2ccccc12`, the growth inhibition in assay [1] was 86% (active); in assay [4] it was 87% (active). Besides, the inhibition in assay [2] was 100% (active); in assay [3] it was 3%. Moreover, the result in assay [5], in assay [6], in assay [7] and in assay [8] was inactive.

In the case of `c1cc(CN2CCCCC2)cc(OCCCNc2ccnc3ccccc23)c1`, the growth inhibition was 99% (active) in assay [1] and 100% (active) in assay [4]. For the same molecule, the inhibition in assay [2] is 48%; in assay [3] it was -1%. For the same molecule, the result in assay [5], in assay [6], in assay [7] and in assay [8] was inactive.

On to `COc1ccc(-c2cc(C(=O)Nc3ccc(CCCN(C)Cc4ccc(OC)c(OC)c4)cc3)c3ccccc3n2)cc1`, for which the growth inhibition in assay [1] is 47%; in assay [4], 92% (active). The inhibition in assay [2] is 40%; in assay [3], -3%. Besides, the outcome in assay [5], in assay [6], in assay [7] and in assay [8] was inactive.

In the case of `COc1ccc(C(=O)N2CCC3(CC2)C(=O)N(CC(=O)NC2CCCCC2)CN3c2ccccc2)c(OC)c1`, the growth inhibition in assay [1] is 99% (active); in assay [4] it was 100% (active). Also, the figures for the inhibition in assay [2] and in assay [3] were 4% and 3%, respectively. Moreover, the result in assay [5], in assay [6], in assay [7] and in assay [8] was inactive.

As for `Cc1cc(NN=Cc2ccccc2F)c2cc(F)ccc2n1`, the results for the growth inhibition in assay [1] and in assay [4] were 97% (active) and 101% (active), respectively. The inhibition is 9% in assay [2] and -5% in assay [3]. Moreover, the outcome in assay [5], in assay [6], in assay [7] and in assay [8] was inactive.

In the case of `COc1ccc(Nc2nccc(N3CCC(NC(=O)Nc4cccc(OC)c4)C3)n2)cc1` (configuration not stated), the growth inhibition was 48% in assay [1] and 99% (active) in assay [4]. The inhibition in assay [2] is 23%; in assay [3] it was -1%. In addition, the result in assay [5], in assay [6], in assay [7] and in assay [8] was inactive.

For the molecule `O=C(c1ccc2ccccc2n1)N1CCCc2cc(Br)ccc21`, the figures for the growth inhibition in assay [1] and in assay [4] were 74% (active) and 97% (active), respectively. For the same molecule, the inhibition in assay [2] is 19%; in assay [3], -3%. Further, the result in assay [5], in assay [6], in assay [7] and in assay [8] was inactive.

Consider `COc1ccc(-c2ncnc(C(F)(F)F)c2-c2ccc(Cl)cc2)c(O)c1`, for which the results for the growth inhibition in assay [1] and in assay [4] were 22% and 100% (active), respectively. Further, the inhibition in assay [2] is 1%; in assay [3] it was -4%. In addition, the result in assay [5], in assay [6], in assay [7] and in assay [8] was inactive.

`Cc1cc(NN=Cc2ccccc2Cl)c2cccc(C)c2n1`: the growth inhibition is 98% (active) in assay [1] and 97% (active) in assay [4]. Moreover, the inhibition was 10% in assay [2] and 2% in assay [3]. Besides, the outcome in assay [5], in assay [6], in assay [7] and in assay [8] was inactive.

For the molecule `CN1CCc2cc(NC(=O)c3cc4ccccc4s3)cc(-c3ccccc3)c2CC1`, the results for the growth inhibition in assay [1] and in assay [4] were 11% and 91% (active), respectively. Also, the inhibition is 20% in assay [2] and -2% in assay [3]. For the same molecule, the outcome in assay [5], in assay [6], in assay [7] and in assay [8] was inactive.

As to `N#Cc1ccc2c(c1)CCN(CCC1CCC(NC(=O)/C=C/c3c[nH]c4ccc(F)cc34)CC1)CC2` (configuration not stated), the values for the growth inhibition in assay [1] and in assay [4] were 83% (active) and 101% (active), respectively. Besides, the inhibition in assay [2] is 18%; in assay [3] it was 4%. For the same molecule, the result in assay [5], in assay [6], in assay [7] and in assay [8] was inactive.

In the case of `Cc1ccc2[nH]c(-c3ccc(C(=O)NCc4ccc(Cl)c(Cl)c4)cc3)nc2c1C`, the values for the growth inhibition in assay [1] and in assay [4] were 26% and 96% (active), respectively. Also, the values for the inhibition in assay [2] and in assay [3] were 19% and 5%, respectively. Also, the result in assay [5], in assay [6], in assay [7] and in assay [8] was inactive.
